{
  "source": "PubChem BioAssay",
  "note": "Unmarked numbers belong to inactive results. The source made the active and inactive calls. Rule as the data show it, unless noted: active = inhibition above about 36%; inactive = the rest.",
  "data": [
    {"system": "transactivating tegument protein VP16 (Human herpesvirus 1)", "test": "VP16 transactivation reporter inhibitors, counter-screen for SRC2 inhibitor project, cell-based, luminescence, single concentration (AID 652007)", "conditions": "cell-based VP16 transactivation luciferase reporter, at 8.9 µM, hits give high values", "values": [
      {"smiles": "Cc1ccc(-n2nc3c(=O)n(C(C)C(=O)NCCC4=CCCCC4)nc(C)c3c2C)cc1", "note": "(stereo not given)", "inhibition": "3.1%"},
      {"smiles": "CC(C)(C)c1ccc(-c2noc(CCC(=O)Nc3cccnc3)n2)cc1", "inhibition": "67.8% (active)"},
      {"smiles": "COc1cc(/C=C/C(=O)c2ccc(F)cc2)cc(OC)c1OC", "inhibition": "21.9%"},
      {"smiles": "O=C(Cc1ccc(Cl)cc1)c1c[nH]c(C(=O)NCc2cccnc2)c1", "inhibition": "93.5% (active)"},
      {"smiles": "COc1ccc(N(C(=O)CCl)C(C(=O)NCCc2ccccc2)c2cccs2)cc1Cl", "note": "(stereo not given)", "inhibition": "29.9%"},
      {"smiles": "Cc1cccc(C)c1NS(=O)(=O)c1ccc(-c2cnc(C3CC3)o2)cc1", "inhibition": "2.97%"},
      {"smiles": "Cc1ccc(NC(=O)c2ccccc2NS(=O)(=O)c2ccc(F)cc2)cc1S(=O)(=O)N1CCCCC1", "inhibition": "10.3%"},
      {"smiles": "Nc1ccc(-c2nc3ccc(C(=O)O)cc3s2)cc1", "inhibition": "40.2% (active)"},
      {"smiles": "Cc1ccc(C2=NN(C(=O)CCl)C(c3ccco3)C2)o1", "note": "(stereo not given)", "inhibition": "15.3%"},
      {"smiles": "COc1ccc(C(=O)C(CCC(CNC(C)(C)C)C(=O)c2ccc(OC)cc2)CNC(C)(C)C)cc1", "note": "(stereo not given)", "inhibition": "10.4%"},
      {"smiles": "Cc1ccc(C)c(N2CCN(C(=O)CCCCCn3c(=S)[nH]c4ccc(N5CCOCC5)cc4c3=O)CC2)c1", "inhibition": "69.7% (active)"},
      {"smiles": "CC1CCN(c2ccc(-c3cccs3)nn2)CC1", "inhibition": "34.7%"},
      {"smiles": "O=c1cc(CCl)nc(Cc2c(Cl)cccc2Cl)[nH]1", "inhibition": "16.8%"},
      {"smiles": "CCC(=O)c1ccc(O)c(CC=C(C)C)c1", "inhibition": "-16.9%"},
      {"smiles": "O=C(O)CCn1c(O)c(C=C2N=c3ccccc3=N2)sc1=S", "inhibition": "34.1%"}
    ]},
    {"target": "Nuclear receptor coactivator 2 (Homo sapiens) (UniProt Q15596)", "sequence (Q15596 whole entry, looked up, the tested form may be a part)": "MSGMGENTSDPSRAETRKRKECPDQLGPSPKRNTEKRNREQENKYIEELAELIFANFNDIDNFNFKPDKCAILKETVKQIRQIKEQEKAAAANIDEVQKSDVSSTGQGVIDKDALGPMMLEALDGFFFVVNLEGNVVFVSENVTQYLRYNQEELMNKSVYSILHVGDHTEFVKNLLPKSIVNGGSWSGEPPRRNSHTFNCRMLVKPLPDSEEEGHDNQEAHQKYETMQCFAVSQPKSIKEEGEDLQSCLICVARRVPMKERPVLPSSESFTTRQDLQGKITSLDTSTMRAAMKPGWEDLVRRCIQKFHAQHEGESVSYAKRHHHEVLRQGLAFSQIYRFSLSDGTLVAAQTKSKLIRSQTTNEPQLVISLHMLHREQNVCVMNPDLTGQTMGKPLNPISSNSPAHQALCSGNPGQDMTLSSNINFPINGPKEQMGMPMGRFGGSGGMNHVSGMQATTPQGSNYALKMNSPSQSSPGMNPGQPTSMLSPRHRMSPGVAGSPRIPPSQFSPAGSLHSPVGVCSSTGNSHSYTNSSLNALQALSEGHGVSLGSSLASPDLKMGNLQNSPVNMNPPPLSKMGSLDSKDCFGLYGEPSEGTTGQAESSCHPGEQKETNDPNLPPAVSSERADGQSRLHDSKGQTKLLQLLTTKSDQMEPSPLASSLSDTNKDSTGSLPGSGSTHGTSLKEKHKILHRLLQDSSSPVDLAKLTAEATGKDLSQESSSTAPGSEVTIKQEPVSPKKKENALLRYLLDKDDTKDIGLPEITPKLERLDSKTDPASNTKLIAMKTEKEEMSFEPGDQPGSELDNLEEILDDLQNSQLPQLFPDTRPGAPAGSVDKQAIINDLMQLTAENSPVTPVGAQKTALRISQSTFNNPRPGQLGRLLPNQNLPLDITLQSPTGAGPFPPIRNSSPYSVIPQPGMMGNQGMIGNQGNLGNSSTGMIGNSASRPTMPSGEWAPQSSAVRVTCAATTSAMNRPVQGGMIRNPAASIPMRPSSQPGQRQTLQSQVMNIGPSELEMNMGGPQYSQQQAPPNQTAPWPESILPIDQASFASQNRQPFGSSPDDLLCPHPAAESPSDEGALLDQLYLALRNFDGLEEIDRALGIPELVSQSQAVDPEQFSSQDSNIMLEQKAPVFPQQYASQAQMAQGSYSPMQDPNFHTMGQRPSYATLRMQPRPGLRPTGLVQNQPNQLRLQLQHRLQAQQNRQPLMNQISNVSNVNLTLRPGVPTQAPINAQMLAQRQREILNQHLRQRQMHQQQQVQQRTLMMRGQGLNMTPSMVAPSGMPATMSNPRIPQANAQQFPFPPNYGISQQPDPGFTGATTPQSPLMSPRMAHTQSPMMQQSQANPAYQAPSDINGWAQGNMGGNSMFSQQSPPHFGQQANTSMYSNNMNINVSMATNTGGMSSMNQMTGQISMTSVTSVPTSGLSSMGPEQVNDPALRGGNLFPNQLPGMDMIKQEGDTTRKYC", "test": "SRC2 coactivator transcriptional activity inhibitors, confirmation, cell-based, luminescence, HEK293, triplicate (AID 652008;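 active = mean inhibition above 46.5%, the solvent-only control mean plus 3 SD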;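 also: 0% = DMSO-treated cells and 100% = Gossypol at 36 µM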)", "conditions": "HEK293 GAL4-SRC2 luciferase reporter, at 8.9 µM, hits give high values", "values": [
      {"smiles": "Cc1ccc(-n2nc3c(=O)n(C(C)C(=O)NCCC4=CCCCC4)nc(C)c3c2C)cc1", "note": "(stereo not given)", "inhibition": "29.1%"},
      {"smiles": "CC(C)(C)c1ccc(-c2noc(CCC(=O)Nc3cccnc3)n2)cc1", "inhibition": "80.8% (active)"},
      {"smiles": "COc1cc(/C=C/C(=O)c2ccc(F)cc2)cc(OC)c1OC", "inhibition": "28.1%"},
      {"smiles": "O=C(Cc1ccc(Cl)cc1)c1c[nH]c(C(=O)NCc2cccnc2)c1", "inhibition": "95.2% (active)"},
      {"smiles": "COc1ccc(N(C(=O)CCl)C(C(=O)NCCc2ccccc2)c2cccs2)cc1Cl", "note": "(stereo not given)", "inhibition": "64.9% (active)"},
      {"smiles": "Cc1cccc(C)c1NS(=O)(=O)c1ccc(-c2cnc(C3CC3)o2)cc1", "inhibition": "17.2%"},
      {"smiles": "Cc1ccc(NC(=O)c2ccccc2NS(=O)(=O)c2ccc(F)cc2)cc1S(=O)(=O)N1CCCCC1", "inhibition": "27.6%"},
      {"smiles": "Nc1ccc(-c2nc3ccc(C(=O)O)cc3s2)cc1", "inhibition": "60.6% (active)"},
      {"smiles": "Cc1ccc(C2=NN(C(=O)CCl)C(c3ccco3)C2)o1", "note": "(stereo not given)", "inhibition": "51.2% (active)"},
      {"smiles": "COc1ccc(C(=O)C(CCC(CNC(C)(C)C)C(=O)c2ccc(OC)cc2)CNC(C)(C)C)cc1", "note": "(stereo not given)", "inhibition": "20.1%"},
      {"smiles": "Cc1ccc(C)c(N2CCN(C(=O)CCCCCn3c(=S)[nH]c4ccc(N5CCOCC5)cc4c3=O)CC2)c1", "inhibition": "60.8% (active)"},
      {"smiles": "CC1CCN(c2ccc(-c3cccs3)nn2)CC1", "inhibition": "47.3% (active)"},
      {"smiles": "O=c1cc(CCl)nc(Cc2c(Cl)cccc2Cl)[nH]1", "inhibition": "54.1% (active)"},
      {"smiles": "CCC(=O)c1ccc(O)c(CC=C(C)C)c1", "inhibition": "14.5%"},
      {"smiles": "O=C(O)CCn1c(O)c(C=C2N=c3ccccc3=N2)sc1=S", "inhibition": "72.1% (active)"}
    ]}
  ]
}
